Reference: PubChem BioAssay (NCI)
Compounds without any hit were thinned out: in the full panel of roughly 83,000, 20% have a hit.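 Negative percent growth values reflect cell death: -40 means 40% of the cells present at the start died, and -100 means all died.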 Active and inactive are the calls of the source. The calls were made as follows: active = growth percent below 10; inactive = the rest.

These compounds were tested on HL-60(TB) leukemia (assay: NCI-60 one-dose screen, 48 h (100 = growth as untreated, 0 = no growth, -100 = all killed)). Conditions: 10 µM unless noted.

Compound	growth
COc1cccc(-c2nc3sccn3c2-c2ccnc(NCCCNS(=O)(=O)c3cccc(F)c3)c2)c1	-26.9% (active)
Cc1ccc(-c2nc(SCC(=O)Nc3nc(-c4ccc(Cl)cc4)cs3)[nH]c(=O)c2C#N)cc1	111% (inactive)
Nc1ccccc1-c1ccc([N+](=O)[O-])cc1	14.2% (inactive)
O=C(/C=C/c1ccc([N+](=O)[O-])o1)NNC(=O)c1cc2ccccc2cc1O	1.21% (active)
CC(=O)O[C@H]1CC[C@@]2(C)C(=CC[C@@H]3[C@@H]2CC[C@]2(C)C(c4cccnc4)=CC[C@@H]32)C1	4.36% (active)
COc1cccc(-c2cc(-c3cccc(NS(C)(=O)=O)c3)nc(N)c2C#N)c1O	2.21% (active)
Oc1ccc(C2OCCO2)c2cccnc12	15.8% (inactive)
CCCCC(NC(=O)CN1C(=O)/C(=C/C(C)=C/c2ccccc2)SC1=S)C(=O)O (centres undefined)	113% (inactive)
COc1cc(/C=C/C(=O)N2CCN(C(=O)/C=C/c3ccccc3)CC2)cc(OC)c1OC	101% (inactive)
CN(C)CCC=C1c2ccccc2C(C)(C)c2ccccc21	85.5% (inactive)
Cc1ccc(S(=O)(=O)N2CCN(C(=O)CSc3nc4ccc(C)cc4[nH]3)CC2)cc1	-1.47% (active)
O=C(Nc1ccc(Cl)c(Cl)c1)OCn1ncc2ccc([N+](=O)[O-])cc21	96.3% (inactive)
CCCN1[C@@H]2CC[C@H]1/C(=C\c1ccc(OC)c(OC)c1)C(=O)/C2=C/c1ccc(OC)c(OC)c1	20.5% (inactive)
C/C=C/CC(C)C(O)C1C(=O)NC(CC)C(=O)N(C)CC(=O)N(C)C(CC(C)C)C(=O)NC(C(C)C)C(=O)N(C)C(CC(C)C)C(=O)NC(C)C(=O)NC(C)C(=O)N(C)C(CC(C)C)C(=O)N(C)C(CC(C)C)C(=O)N(C)C(C(C)C)C(=O)N1C (centres undefined)	-9.23% (active)
CCCCN1CCN(c2ccc3nc(-c4ccc5nc(-c6ccc(OCC)c(OCC)c6)[nH]c5c4)[nH]c3c2)CC1	3.99% (active)
CN1CCN(C(=O)OCCOCCOC(=O)N2CCN(C)CC2)CC1	98.2% (inactive)
COc1nc2ccc(C)cc2cc1/C=[N+](\[O-])c1ccccc1	80.3% (inactive)
COc1cc(CN(c2ccc(Cl)cc2)C2OC(=O)c3ccccc32)cc(OC)c1OC (centres undefined)	21.7% (inactive)
COc1ccc(-c2cc(-c3ccc(Cl)cc3)nc(SCCCCCCC(=O)NO)n2)cc1	-18.2% (active)
O=C(Cc1ccc(/C=C/C(=O)c2ncc[nH]2)cc1)Nc1cc(C(F)(F)F)cc(C(F)(F)F)c1	52.1% (inactive)

Compound	growth
C=C(C)[C@@H]1CC[C@]2(CO)CC[C@]3(C)[C@H](CC[C@@H]4[C@@](C)(CCCN)[C@H](C(=C)C)CC[C@]43C)[C@@H]12	-54.7% (active)
Cc1ccc(-c2nc(C#N)c(S(=O)(=O)n3nc(C)cc3N)o2)cc1	16.6% (inactive)
OC1CCCc2ccccc21 (centres undefined)	98.4% (inactive)
C/C=C(/C)n1cnc2c(Nc3ccccn3)nc(Cl)nc21	107% (inactive)
Nc1ncnc2c1c(C(F)(F)F)cn2[C@@H]1O[C@H](CO)[C@@H](O)[C@H]1O	-26.1% (active)
Cc1ccccc1Nc1cc(O)c2c(=O)cc(-c3ccccc3)oc2c1	8.58% (active)
CN(Cc1cnc2nc(N)nc(N)c2n1)c1ccc(C(=O)NC(CCC(=O)O)C(=O)O)cc1 (centres undefined)	29.5% (inactive)
CCC1C[N+]2=C(c3cc(OC)c(OC)cc3CC2)c2c1cc1n2CCc2cc(OC)c(OC)cc2-1 (centres undefined)	8.26% (active)
O=C1CSc2ccccc2N1	121% (inactive)
CC1=C(O)C(=O)CC1	112% (inactive)
Cn1cc(C(=O)c2nc(-c3c[nH]c4ccc(F)cc34)no2)c2cc(F)ccc21	70.5% (inactive)
Cc1ccc(S(=O)(=O)OC2COCOC2C(OS(=O)(=O)c2ccc(C)cc2)C2OCOCC2OS(=O)(=O)c2ccc(C)cc2)cc1 (centres undefined)	106% (inactive)
CN(C)c1ccc2c(c1)/C(=N/O)c1ccccc1-2	87.3% (inactive)
CCn1cc(C(=O)O)c(=O)c2cc(F)c(N3CCN(S(=O)(=O)c4cccc5ccccc45)CC3)cc21	-46.2% (active)
C[n+]1ccccc1C[n+]1ccccc1	90.9% (inactive)
CCCCCCCCCCCCCCCCCC(=O)NCCNC(=O)CCCCCCCCCCCCCCCCC	67.8% (inactive)
CCCCC(CCc1ccc([N+](=O)[O-])cc1)(C(C)=O)C(=O)OCC (centres undefined)	93% (inactive)
CC/C=C\C[C@H](O)C/C=C1/C(=O)C=C[C@@H]1C/C=C\CCCC(N)=O	-30.9% (active)
O=c1oc2c(cc1-c1ccccc1)c[n+]([O-])c1ccccc21	97.7% (inactive)
